Screening data deposited in PubChem by several laboratories.
The list is not random: actives were taken first. Their share in the collection is about 4.6%.
AHR activator – activators of human aryl hydrocarbon receptor; AID 2796; activation, % at 5 µM; hit rate 2.5% among 320,000; AHR-responsive luciferase reporter cells, luminescence; in the data active = activation above about 47%
Target sequence (P35869 whole entry, looked up): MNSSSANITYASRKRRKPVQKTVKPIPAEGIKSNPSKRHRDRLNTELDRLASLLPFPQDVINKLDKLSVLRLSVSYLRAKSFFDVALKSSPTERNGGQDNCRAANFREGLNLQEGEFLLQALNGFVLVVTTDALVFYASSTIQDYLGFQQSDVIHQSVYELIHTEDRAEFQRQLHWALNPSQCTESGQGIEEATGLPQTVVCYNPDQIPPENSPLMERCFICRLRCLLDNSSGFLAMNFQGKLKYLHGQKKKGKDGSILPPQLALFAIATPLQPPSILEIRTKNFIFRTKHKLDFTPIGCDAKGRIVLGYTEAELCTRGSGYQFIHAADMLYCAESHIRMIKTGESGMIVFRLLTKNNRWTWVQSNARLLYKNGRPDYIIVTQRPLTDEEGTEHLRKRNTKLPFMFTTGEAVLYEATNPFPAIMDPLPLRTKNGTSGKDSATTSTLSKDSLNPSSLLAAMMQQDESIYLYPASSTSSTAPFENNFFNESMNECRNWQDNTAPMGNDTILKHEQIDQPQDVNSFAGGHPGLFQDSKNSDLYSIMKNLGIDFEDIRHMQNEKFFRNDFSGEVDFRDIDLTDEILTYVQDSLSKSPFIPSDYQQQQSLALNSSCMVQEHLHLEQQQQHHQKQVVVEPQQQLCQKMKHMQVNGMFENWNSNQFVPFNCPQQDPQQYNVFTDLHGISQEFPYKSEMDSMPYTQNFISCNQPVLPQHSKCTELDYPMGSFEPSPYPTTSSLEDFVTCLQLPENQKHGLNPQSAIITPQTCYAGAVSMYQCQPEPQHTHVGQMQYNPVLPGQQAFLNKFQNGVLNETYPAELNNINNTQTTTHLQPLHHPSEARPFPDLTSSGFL
HSF-1 act – increases HSF-1 driven luciferase reporter signal; activation, % at 9 µM; AID 504408; hit rate 1.7% among 300,000; NIH3T3-HGL HSF-1 luciferase reporter, MG132, 8 h; 100% = twice DMSO control signal;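 active = mean replicate activation of at least 50% with a set share of replicates each reaching 50%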
FXN GAA850 act – increases GAA850 frataxin promoter reporter activity; activation, % at 6 µM; hit rate 0.56% among 360,000; HEK293 lucGAA850 FXN promoter luciferase reporter, 24 h; percent of 10 µM SAHA response;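 active = activation above the average of all compounds screened plus 3 SD, cutoff fixed separately per campaign, cut at about 7.5% in these data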
HSF1 inh – HSF1 inhibition | NIH3T3-HGL HSE-luciferase, MG132-induced, luminescence 8 h; stronger effect = lower value | activity change, negative = inhibition, % at 7.5 µM (by protocol) | hit rate 0.77% among 300,000;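 active = more than half of replicate wells show activity change below -50%, luminescence cut by over half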;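 note: luciferase reports HSF-1 transcriptional activity via heat shock element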
Hits are given with their value.

For Nc1c(-c2ccc(Cl)cc2)cnn1-c1ccccc1 the results were AHR activator inactive, HSF-1 act inactive, FXN GAA850 act inactive and HSF1 inh inactive.
Screening O=C(Nc1ccccc1O)c1cccc(NC(=O)c2ccco2)c1 returned AHR activator 54, HSF-1 act inactive, FXN GAA850 act inactive and HSF1 inh inactive.
Cc1c(C)n(Cc2ccccc2)c2ncnc(N)c12 was read as AHR activator inactive, HSF-1 act inactive, FXN GAA850 act inactive and HSF1 inh inactive.
COc1ccc(C2C(C(C)=O)=C(O)C(=O)N2c2ccc(C)cc2)cc1 (configuration not stated) was read as AHR activator inactive, HSF-1 act 61, FXN GAA850 act inactive and HSF1 inh inactive.
For C/C(=N\Nc1cccc2cccnc12)c1ccccn1 the results were AHR activator 47, HSF-1 act inactive, FXN GAA850 act inactive and HSF1 inh inactive.
For COC(=O)CCn1nnc(-c2cccs2)n1 the results were AHR activator inactive, HSF-1 act inactive, FXN GAA850 act inactive and HSF1 inh inactive.
Screening Cc1cccc(C(C)C)c1NC(=O)c1ccc(OCC2CCCO2)cc1 (configuration not stated) returned AHR activator inactive and FXN GAA850 act inactive.
`Cc1ccc(NC(=O)CN(C)Cc2nc3ccccc3c(=O)[nH]2)c(Br)c1` gave AHR activator inactive, HSF-1 act 53, FXN GAA850 act inactive and HSF1 inh inactive.
`Cc1cc(C)n(CC(O)COc2ccccc2Br)n1` (configuration not stated) gave AHR activator inactive, HSF-1 act inactive, FXN GAA850 act inactive and HSF1 inh inactive.
`Cc1ccc(F)cc1NC(=O)CCNC(=O)c1ccc([N+](=O)[O-])cc1` gave AHR activator inactive, HSF-1 act inactive, FXN GAA850 act inactive and HSF1 inh -67.9.
Cc1cccc2nc(CSc3nc4ccccc4o3)cn12 was read as AHR activator inactive, HSF-1 act inactive, FXN GAA850 act inactive and HSF1 inh inactive.
For Cc1ccc(S(=O)(=O)NCC(c2ccccc2)N2CCN(c3ccc(F)cc3)CC2)cc1 (configuration not stated) the results were HSF-1 act 54, FXN GAA850 act inactive and HSF1 inh inactive.
C(=N\Nc1nc2ccccc2[nH]1)/c1cccc2cccnc12 was read as AHR activator inactive, HSF-1 act inactive, FXN GAA850 act inactive and HSF1 inh inactive.
Screening Cn1c(=O)c2c(SCC(=O)N3CCCc4ccccc43)nc(C3CC3)nc2n(C)c1=O returned AHR activator inactive, HSF-1 act inactive, FXN GAA850 act inactive and HSF1 inh inactive.
For Cc1nc2sc(C(c3cccc(F)c3)N3CCC(O)CC3)c(O)n2n1 (configuration not stated) the results were AHR activator inactive, HSF-1 act inactive, FXN GAA850 act inactive and HSF1 inh inactive.
Screening Cc1ccc(Cn2cc(S(=O)(=O)c3ccc(C(C)C)cc3)c(=O)c3cc4c(cc32)OCO4)cc1 returned AHR activator inactive, HSF-1 act 64, FXN GAA850 act inactive and HSF1 inh inactive.
For O=C(N/N=C\c1ccc(Cl)s1)c1ccc(Cn2cccn2)o1 the results were AHR activator 73, HSF-1 act inactive, FXN GAA850 act inactive and HSF1 inh inactive.
`O=[N+]([O-])c1cc(Cl)ccc1NCCNS(=O)(=O)c1ccccc1` gave AHR activator inactive, HSF-1 act 55, FXN GAA850 act inactive and HSF1 inh inactive.
For C=CCn1c(SCC#N)nc2ccccc2c1=O the results were AHR activator inactive, HSF-1 act 53, FXN GAA850 act inactive and HSF1 inh inactive.
`CC1CCc2nc(/C(C#N)=C/c3cccnc3)sc2C1` (configuration not stated) gave AHR activator inactive, HSF-1 act 126, FXN GAA850 act inactive and HSF1 inh inactive.
c1ccc(-n2nnnc2NCCCN2CCOCC2)cc1 was read as AHR activator inactive, HSF-1 act inactive, FXN GAA850 act inactive and HSF1 inh inactive.
Screening Cc1c(=O)n(OCc2ccccn2)c2ccccc2[n+]1[O-] returned AHR activator 52, HSF-1 act inactive, FXN GAA850 act inactive and HSF1 inh inactive.
Screening CC(=O)Nc1ccccc1C(=O)C(=O)Nc1ccccc1 returned AHR activator inactive, HSF-1 act inactive, FXN GAA850 act inactive and HSF1 inh inactive.
For NNC(=O)c1ccc([N+](=O)[O-])c(CS(=O)(=O)c2ccc(Cl)cc2)c1 the results were AHR activator inactive, HSF-1 act 57, FXN GAA850 act inactive and HSF1 inh inactive.
Screening COc1cccc(OC)c1C(=O)Nc1ccc2c(c1)Cc1ccccc1-2 returned AHR activator 74.8, HSF-1 act inactive, FXN GAA850 act inactive and HSF1 inh inactive.
